The supplement of paper PMC11417369
In all, about 25,000 sequences were measured (“ln(normalized median fluorescence intensity)”: median about 7.1, highest 2% from about 10 on). The list comes from a sample in which the highest values are over-represented; it also holds similar and randomly drawn sequences.

Test system: PfSIP2 AP2 domain 1 (GST-tagged)
Assay: gcPBM binding intensity (ln(normalized median fluorescence intensity)); higher = stronger DNA binding
In short: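 Probes on an Agilent 4 × 180k array were primer-extended, double-stranded and 36 bp long, taken from intergenic genomic regions, with negative controls added. GST-tagged P. falciparum DNA-binding domains from E. coli, about 25 μg on average, were applied to the array for 1 h in 1× PBS containing 1% milk, 0.2 mg/ml BSA, 0.5% salmon testes DNA and 0.03% Triton X-100. Binding intensity, obtained after Alexa488 anti-GST antibody detection and a 488 nm scan, is the highest Masliner-normalised natural-log median intensity across replicate spots of either probe orientation.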

Row | Sequence | gcPBM binding intensity (ln)
1 | TTTTTTTTTTTTTGGTGTACCATAGGTAAAATGATT [XGTACX_site8020] | 7.2
2 | AAAAAAAATTATATATGTACTTATTAATCCTTATAT [XGTACX_site1389] | 6.86
3 | GATAATCAGAATGGGGTGCAAAGAAAAAAAAAAAAA | 11.3
4 | TTCTTTTTAATGTCGGTGCAACTCCATAAAAACAAA [GTGCAC_site9488] | 10.8
5 | TGTATGTTTGGGTGCACACATAAATATTATATATAG [CACACA_site3397] | 12.2
6 | TATATAACATATAACACACATACTTAGTATTACATA [CACACA_site3099] | 7
7 | AAATTATATTATTGAACACACGTTTGGTAATGTTTT [CACACA_site5469] | 6.78
8 | ATAAGATAGGCATATACACACATTTATTTACAGATA [CACACA_site5754] | 6.87
9 | AAAAAAAAAAAAGAAAAATATATATATAAATAAATA [GTGCAC_negctrl_site569] | 6.98
10 | TCCTTATTTATATAATGTACTTTTTTTTTTCATTTT [XGTACX_site4275] | 6.92
11 | TATTATATATTAAATGCATGTAAAAATAATATTAAA [TGCATGCA_site643] | 7.02
12 | AAATATAATATACAAAGTACTTTTTCATCTTATATA [XGTACX_site8771] | 6.84
13 | TGTAAATTATAACGTGCACACATATTTAAAATGAAA [CACACA_site8915] | 10.6
14 | AAAATAAATAAATATACACACCATATATATATTTTT [CACACA_site5573] | 6.88
15 | TAATAATAATTAAATTGTACATATAATATAATATAA [XGTACX_site8554] | 7.15
16 | GAAAAATTTTTATATGTGCACATGTTATATATAATT [GTGCAC_site9742] | 8.64
17 | TATTAAATATATATTACATGCAAAAAAAAAAAACAA [TGCATGCA_site705] | 7.13
18 | TTAATATTGTATCCAAGTACACAAATTATTATATTT [XGTACX_site8067] | 7.11
19 | ATATACATATCAATGTAATATTATATACTTTTTTAG [CACACA_negctrl_site816] | 6.77

Row | Sequence | gcPBM binding intensity (ln)
20 | ATTTGTTCATTTGGTTGTACATAATTTATTTTTATA [XGTACX_site785] | 7.26
21 | AATTATATGAAATAAACACACATATGCAATATTGCA [CACACA_site6988] | 6.98
22 | GTGTAATATGAAATGTGTACACACGCACACACAAAA [XGTACX_site6180] | 7.6
23 | AATGTAGAAATGGGTGCACACACATATATAATATAT [CACACA_site8799] | 11.7
24 | TAGAATAAATTAATTACACACGGAATTATATATATA [CACACA_site1616] | 7.83
25 | ATATTATATATATAGGTGCGAGTATTTTATAAATAT [GTGCAC_site9889] | 9.06
26 | TGTTATTATAACATTTTTTTCAAAATAGCTTTAGAA [CACACA_negctrl_site266] | 6.77
27 | GGTATTTATGGACGCGTGCACACACATATGAACAAA | 9.35
28 | TGTATATAATCGAGTGCACACACAAAAAAAAAGTGA [CACACA_site8417] | 10.4
29 | AAAAACAAACTGTGCATGCACCAAAAAAAAAAAAAA | 10.4
30 | TAAAAACATTTAAATTGTACGGAAATAAAAATTTTT [XGTACX_site8225] | 6.94
31 | ATATAATAAATGTAGGTGCATAAAAATATTTTGTTA [GTGCAC_site9780] | 10
32 | ATAATTTCAATATTTAATATCATATATATATATTTT [GTGCAC_negctrl_site713] | 6.94
33 | AAGTATAGTCTTACATATATATATATATATATATAT [GTGCAC_negctrl_site280] | 9.42
34 | TCGTGAATGATTTAAGTACACACCGGTATTTATTCA [CACACA_site1564] | 6.74
35 | AACTGTAAAAAATATAAACACACATAGAAATATATA [CACACA_site8002] | 7.01
36 | TCATAAACATTATGCACACAAAAATAAAAAAAAATA [CACACA_site1115] | 7.52
37 | TACAATTCGTAATACACACACATATAAATAAATATT [CACACA_site7720] | 7.28
38 | AAAAGGAACGGACACACACACATATATATATATATA [CACACA_site5894] | 9.31

Row | Sequence | gcPBM binding intensity (ln)
39 | ACAAAAAAAAACGTGGTGCATTAATAATATTGTATA [GTGCAC_site9469] | 10.3
40 | ATATTACAAATATAATGTACAAAATATAAATATGCA [XGTACX_site8106] | 6.85
41 | AAAAAAAAGTTGTAAGTGCATGTATATAATAATATT | 8.08
42 | CATAATTTAAAAAAGGTGCAAAATGGATAATATATA [GTGCAC_site9657] | 11
43 | TGCTTATATATACGTGCACACATATATATAAGATAT [CACACA_site8516] | 9.74
44 | TTTTGTTTTTTCAATGTGCACTTAGGATGTTTTTAT [GTGCAC_site9565] | 10.6
45 | CATATAAAAAATATGGTGCAGTTTTTTTTTTTTTTT | 10.4
46 | ACATTAAAAAATTGTTTGCACTATATAAAATATTAA [GTGCAC_site9728] | 8.2
47 | GATATATTTTATATATGTACATACAATGGTAAATAT [XGTACX_site2759] | 7.09
48 | CATAAGAAAATAAAAACATGCACATAAGAAATATAC [TGCATGCA_site842] | 7.97
49 | AGAAAAATAAACAAATGTACAAATTATTACTATATA [XGTACX_site1087] | 6.8
50 | AAATTAAATAAATTTACACACTAAAAATTACATATA [CACACA_site1054] | 6.88
51 | TATACATATATTATATGTACATATATATATAATATA [XGTACX_site2942] | 7.26
52 | TTTGTTCATATTATTGTGCACTTAAACGTAACAAAA [GTGCAC_site9505] | 10.2
53 | TGCGGAAATAAGTGCACACATAGATATATGTATTTT [CACACA_site3689] | 10.8
54 | ATATATATATGTTAGGTGCATATATATTTTGTGGAT [GTGCAC_site9964] | 9.6
55 | TTAATTTATAAAAACACACACAGGTAAAAAGGTGCA [CACACA_site1177] | 9.31
56 | AATATAATATAATGCACACATAAAAAAAAAAAAATC [CACACA_site1303] | 7.43
57 | AAATATAATAATATATGTACATATATATATATATAT [XGTACX_site6980] | 9.73
